{"source": "PubChem BioAssay (NCI)", "note": "Several values for one entry are separate records, joined by “and”; a condition that tells them apart may be missing. Identical values can stand only once. Compounds without any hit were thinned out: in the full panel of roughly 83,000, 20% have a hit.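 A percent growth of 40 corresponds to 60% growth inhibition; 0 means no net growth; -100 means all cells died. Active threshold: below 10.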 Activity calls are given as the source filed them."}
{"system": "HOP-62 NSCLC", "test": "NCI-60 one-dose screen, 48 h (100 = growth as untreated, 0 = no growth, -100 = all killed)", "conditions": "10 µM", "protocol": "(§1) Growth inhibition of the HOP-62 human Non-Small Cell Lung tumor cell line is measured as a screen for anti-cancer activity. Cells are grown in 96 well plates and exposed to the test compound for 48 hours. Compounds are tested at a single concentration, which is 10^-5 M for most compounds. The reported endpoint is percent growth (GI% or GIPRCNT), where numbers from 0 - 100% represent growth inhibition, and numbers from -100% - 0 represent cell death. For example, a value of 40 represents 60% growth inhibition. A value of 0 means no net growth occurred over the course of the experiment. A value of -40 indicates 40% of cells at the beginning of the experiment died by the end of the experiment. A value of -100 means all cells are dead at the end of the experiment.\n(§2) NCI-60 Human Tumor Cell Lines Screen was performed using the standard one-dose NCI protocol, which is described in more detail at https://dtp.cancer.gov/discovery_development/nci-60/default.htm.\n(§3) Compounds with GIPRCNT values below 10 were considered active. Activity score was based on GIPRCNT using the following formula: […]\n(§4) Score is 0 for GIPRCNT values of 100 or above, 50 for GIPRCNT values of 0, and 100 for GIPRCNT values of -100."}
{"smiles": "CS/C(=C\\c1ccc(C(=O)c2ccc(C)cc2)n1C)S(C)=O", "note": "(stereo unspecified)", "growth": "96.8% (inactive)"}
{"smiles": "O=c1ccn2c(n1)OC1CC2OC1COC(c1ccccc1)(c1ccccc1)c1ccccc1", "note": "(stereo unspecified)", "growth": "99.6% (inactive)"}
{"system": "HOP-62 NSCLC", "test": "NCI-60 one-dose screen, 48 h (100 = growth as untreated, 0 = no growth, -100 = all killed)", "conditions": "10 µM unless noted", "protocol": "as §1, §2, §3, §4"}
{"smiles": "CN(C)c1ccc(C(=N)c2ccc(N(C)C)cc2)cc1", "growth": "26.3% (inactive) and 37.2% (inactive)"}
{"smiles": "Cc1cnc(N)s1", "growth": "78.3% (inactive)"}
{"smiles": "NCCSSC/C=C\\CSSCCN", "growth": "98.4% (inactive)"}
{"smiles": "CCOCCC(=O)O", "growth": "115% (inactive)"}
{"smiles": "N=C(N)N1CCc2ccccc2C1", "growth": "93.1% (inactive) and 96.8% (inactive)"}
{"smiles": "CS(=O)(=O)OCC1NC(=O)C(COS(C)(=O)=O)NC1=O", "note": "(stereo unspecified)", "growth": "106% (inactive) and 118% (inactive)"}
{"smiles": "CCN(C)c1ccccc1", "growth": "108% (inactive)"}
{"smiles": "CC(=O)Nc1ccc2oc(=O)ccc2c1", "growth": "96.7% (inactive)"}
{"smiles": "O=C(O)c1c2c(nc3ccccc13)Cc1ccccc1-2", "growth": "118% (inactive) and 88.9% (inactive)"}
{"smiles": "CCOC(=O)CN1CCC(C(=O)OCC)CC1", "growth": "98.9% (inactive)"}
{"smiles": "CC1OS(=O)OC1C", "note": "(stereo unspecified)", "growth": "101% (inactive) and 105% (inactive)"}
{"smiles": "CCCC(=O)OCC(COC(=O)CCC)OC(=O)CCC", "growth": "98.6% (inactive)"}
{"smiles": "CC1(C)OC(=O)C(=Cc2ccc(C#N)cc2)C(=O)O1", "growth": "90.6% (inactive) and 114% (inactive)"}
{"smiles": "O=C1C=CC(n2cc(F)c(=O)[nH]c2=O)O1", "note": "(stereo unspecified)", "growth": "79.5% (inactive)"}
{"smiles": "COc1ccc([N+](=O)[O-])cc1OC", "growth": "98.2% (inactive) and 109% (inactive)"}
{"smiles": "CN(C=O)c1ccccc1", "growth": "92.3% (inactive)"}
{"smiles": "COc1ccc(/C=C/C(=O)O)cc1OC", "growth": "104% (inactive) and 105% (inactive)"}
{"smiles": "Cc1c(O)nc(N)[nH]c1=O", "growth": "99.7% (inactive)"}
{"smiles": "COc1ccc2oc3c(ccc[n+]3C)c(=O)c2c1", "growth": "80.5% (inactive)"}
{"smiles": "COC(=O)C(Cc1cn(C(C)=O)c2ccccc12)P(=O)(OC)OC", "note": "(stereo unspecified)", "growth": "93.3% (inactive)"}
{"smiles": "Cc1c(Cl)c(C)c(Cc2c(C)c(Cl)c(C)c(Cl)c2O)c(O)c1Cl", "growth": "15.8% (inactive)"}
{"smiles": "CC(=O)Oc1cc(C(C)C)c(OCCN(C)C)cc1C", "growth": "110% (inactive) and 97.1% (inactive)"}
{"smiles": "Cn1c(-c2ccccc2)cc(=O)cc1-c1ccccc1", "growth": "98.3% (inactive)"}
{"smiles": "CC(=O)Nc1ccc(OC(C)=O)cc1", "growth": "8.93% (active) and 111% (inactive)"}
{"smiles": "N#Cc1c(N)nc2c(c(-c3ccc(Cl)cc3)nn2-c2ccccc2)c1C#N", "growth": "96.1% [100 µM] (inactive)"}
{"smiles": "S=c1ccc2ccccc2[nH]1", "growth": "92.2% (inactive) and 93.3% (inactive)"}
{"smiles": "Nc1nc(N)c2cc(S(=O)(=O)c3ccccc3)ccc2n1", "growth": "54.8% (inactive) and 46.3% (inactive)"}
{"smiles": "OCc1ccccc1F", "growth": "97.3% (inactive)"}
{"smiles": "O=C(O)C(Cc1ccc(OS(=O)(=O)Cc2ccccc2)cc1)NS(=O)(=O)Cc1ccccc1", "note": "(stereo unspecified)", "growth": "105% (inactive) and 118% (inactive)"}
{"smiles": "Cc1ccc(NC(=S)N/C=C(\\c2ccccc2)S(=O)Cc2ccccc2)c(C)c1", "note": "(stereo unspecified)", "growth": "95.8% (inactive)"}
{"smiles": "N#Cc1c[nH]n2ccnc12", "growth": "86% (inactive)"}
{"smiles": "CN(C)C(=S)N(C)C", "growth": "95.6% (inactive)"}
{"smiles": "Cn1c(N)c(N=O)c(=O)n(C)c1=O", "growth": "101% (inactive) and 108% (inactive)"}
{"smiles": "CCNCc1ccccc1", "growth": "102% (inactive)"}
{"smiles": "O=P(O)(O)OC1C(OP(=O)(O)O)C(OP(=O)(O)O)C(OP(=O)(O)O)C(OP(=O)(O)O)C1OP(=O)(O)O.[Cu+2]", "note": "(stereo unspecified)", "growth": "114% (inactive)"}
{"smiles": "OC(CC(c1ccccc1)c1cccc2ccccc12)(c1ccccc1)c1ccccc1", "note": "(stereo unspecified)", "growth": "94.6% (inactive) and 97% (inactive)"}
{"smiles": "CCCC(=O)Oc1ccc2ccccc2c1", "growth": "89.9% (inactive)"}
{"system": "HOP-62 NSCLC", "test": "NCI-60 one-dose screen, 48 h (100 = growth as untreated, 0 = no growth, -100 = all killed)", "conditions": "100 µM", "protocol": "as §1, §2, §3, §4"}
{"smiles": "CS/C(=C\\c1ccc(C(=O)c2ccc(C)cc2)n1C)S(C)=O", "note": "(stereo unspecified)", "growth": "76.9% (inactive)"}
{"smiles": "O=c1ccn2c(n1)OC1CC2OC1COC(c1ccccc1)(c1ccccc1)c1ccccc1", "note": "(stereo unspecified)", "growth": "96.3% (inactive)"}
